In the supplement of paper PMC6555819:

How the values were obtained:
Experiment in all cases: PBM binding z-score (relative to random genomic background probes); higher = stronger binding; sequences stand for … in GC…GCGATTGACAGCGTAGAATGAAGG
[1] = test system: RARb homodimer (NR concentration 270 nM)
Summary of the method: (§1)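 Ligand-free nuclear receptor dimers were bound for 1 h to custom Agilent 4×180K protein-binding microarrays. Detection used antibodies against each partner (one per run). Binding z-scores rest on regression-normalized fluorescence, with random background probes as the reference.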

[2] = test system: RARg:RXRa (NR concentration 270 nM, RXRa partner concentration 90 nM)
Summary of the method: as §1

[3] = test system: RARg homodimer (NR concentration 270 nM)
Summary of the method: as §1

[4] = test system: RXRa DBDmut IVT, anti-RXR (DBD mutation: RXRa K156A/R161A, NR concentration 90 nM)
Summary of the method: as §1

[5] = test system: RXRa homodimer (NR concentration 180 nM)
Summary of the method: as §1

[6] = test system: THRa:RXRa (NR concentration 90 nM, RXRa partner concentration 90 nM)
Summary of the method: as §1

[7] = test system: THRa homodimer (NR concentration 90 nM)
Summary of the method: as §1

[8] = test system: VDR:RXRa (NR concentration 270 nM, RXRa partner concentration 90 nM)
Summary of the method: as §1

[9] = test system: VDR homodimer (NR concentration 270 nM)
Summary of the method: as §1

Sequence	PBM binding z-score [1]	PBM binding z-score [2]	PBM binding z-score [3]	PBM binding z-score [4]	PBM binding z-score [5]	PBM binding z-score [6]	PBM binding z-score [7]	PBM binding z-score [8]	PBM binding z-score [9]
CGTCAAAGTTCCAGGTAACGTAACAGAAAGCAGC	-0.0356	0.18	0.454	0.141	0.0249	0.992	0.691	-0.14	0.0156
TGAAAGAGGTTAAAGATCAGGGAACGTGGCGTCG	1.1	2.9	1.68	0.56	4.19	1.63	-0.693	1.82	0.28
GTACCAAGGTGTATAGGTCGTTGATGAGTAGGCG	0.761	0.597	0.288	0.186	0.791	0.249	-0.307	0.168	0.945
ACTAGCAGGCCGAGTTTGGGTCACTCAAACAAAG	1.65	1.04	0.63	-0.134	0.562	2.17	0.853	0.459	0.396
TAGCCTAGGTCAAATCGGGCCAGTATACGCTATA	2.7	4.3	4.47	0.997	3.31	4.59	0.89	2.7	0.378
CCAGACAGGTGAAAGGTATCTCAGTCTGGTACGC	0.311	0.551	0.554	0.109	0.972	0.0736	-0.151	0.0976	-0.194
GCTGCTAGGGCAGGTTGGTCAGCTAACGGGTACG	0.705	-0.148	0.544	-0.241	-0.467	-0.443	-0.665	-0.775	-0.232
TCTTGTAGATCAGGCAGGTTAAGAAAGCCTGAGT	-0.0605	-0.161	-0.489	0.355	0.102	0.149	-0.429	0.268	0.00584
CCTACAGGGCCATCAGGTCATTGATATCAACGTT	2.75	2.63	2.35	0.562	1.63	3.26	2.79	2.48	1.45
CCAGACAGTTGAAAGGTAACTCAGTCTGGTACGC	0.351	0.456	0.357	0.511	0.993	0.38	-0.129	0.591	-0.355
CCTTACGGGTCAAGGTGATAGCACGGGTGGTACG	3.13	4.81	4.64	0.497	5.2	2.94	0.765	2.92	0.801
GCTGCTAGGTCAACTGATAGTCAGCTAAAGCTCG	3.15	4.31	5.07	1.68	2.75	2.74	0.622	0.945	0.0089
ATCTCTAGGTAAAGATAGTCCAGTGAATGCAAAT	-0.17	0.22	0.658	0.0705	0.108	0.341	0.315	-0.0135	0.0378
GCCTACGGGTCAAAGGTTATAGCATGAATAGAAT	3.15	6.82	4.24	1.55	9.55	3.62	-0.143	5.46	1.08
CCTACTGGGCCATTAGGTCATTGATATCAACGTT	2.8	2.38	2.12	0.292	1.04	2.63	2.27	1.47	1.01
CAGCCTAGGTCAGGGCCGGTATAGGAGGAACGTT	2.41	3.04	3.86	-0.785	1.56	1.88	0.2	0.178	-0.454
TCTAGTTGATCAAAGGTCACACACTCGAAATGCG	4.89	6.54	5.95	2.21	7.03	4.22	2.08	5.05	2.79
CCTTACGGGTCAATGTTATAGCACGGGTGGTACG	2.54	4.03	3.85	0.842	4.04	1.85	-0.227	2.57	0.834
CAAACTAGGGCAAGGTCAAAGTCGGTTTGTGCCA	4.09	4.67	4.49	2.41	4.63	3.75	2.34	4.44	3.52
CTACCAAGGAGAACAAGGTCGTTGATTACTATTC	1.14	0.413	0.266	1.2	0.732	1.87	1.05	1.56	1.73
CCTATTAGTTGACCATAAGGGCAATCGAAGCTCG	1.72	1.12	1.22	0.557	0.516	1.47	1.18	0.713	1.13
CCGACTGGGGAAGAAAGGTTACCATACCATCCGG	1.97	0.982	0.848	-0.897	1.49	1.09	-0.21	0.522	-0.0513
GCTAGTTGGTCAGTAACAGGTCACACACCGGTCG	3.38	2.86	2.06	0.0356	2.11	2.13	1.06	1.68	0.753
TCGGACAGGTGAAGGTAACTCAGGTACGCAGTCG	1.08	0.664	1.17	0.768	0.653	1.33	0.486	0.531	0.395
CTACCTAGGTGAACAAGGTCGTTGATTACTATTC	1.73	1.31	0.8	1.27	1.34	2.67	1.54	5.37	2.12
TCTATTATTTGATTAGGGCAACCGAAACAGCGGA	0.742	0.671	0.596	1.27	0.751	0.898	1.07	0.857	1.47

Sequence	PBM binding z-score [1]	PBM binding z-score [2]	PBM binding z-score [3]	PBM binding z-score [4]	PBM binding z-score [5]	PBM binding z-score [6]	PBM binding z-score [7]	PBM binding z-score [8]	PBM binding z-score [9]
GCTGCTAGGTCAGGTTGGTCCGCTAACGGGTACG	2.4	2.29	3.46	0.513	0.839	2.36	0.57	0.681	-0.0405
ATCGAAAGGTCGAAGCTGAGTATACCCACCCGAA	2.18	3.83	3.5	1.42	4.13	1.73	0.00439	2.47	0.746
GCCTATAGGTAATACAAGGTGAAAGTCCGATTGT	0.782	0.406	0.334	0.0892	0.582	4.25	1.06	0.256	-0.376
TCATATAGGTAATACAGGTGAAAGTAGGCATCTA	0.649	0.714	0.742	1.81	1.2	1.05	0.429	1.41	0.305
CATTACGGGTCACTCCAGGTTATAGCATCGGAGT	3.31	4.59	4.57	1.53	4.65	5.06	0.963	4.52	1.83
CCTTGCAGGCCAATCTGGGTCACTCAAGGCTTGA	2.28	1.15	1.42	0.233	0.742	3.61	0.612	0.663	-0.0782
CCTACTGGGGCATCAGGTCATTGATATCAACGTT	2.89	2.6	2.39	0.331	1.87	3.19	2.71	1.85	2.06
CGTCAAAGTTCAACTCAGGTAACGTAAAGCACGC	4.24	5.85	6.43	4.55	5.06	5.03	1.38	4.45	4.21
GTACCAAGGTGGATAGGTCGTTGATGAGTAGGCG	0.625	0.328	0.275	-0.726	0.461	-0.0275	-0.612	-0.168	-0.371
CCTCTGAGGACAACAGGAGGTCAGAGCTGCCAGA	3.48	3.66	3.51	1.29	1.78	3.92	3.02	2.17	1.69
TCTCGGAGGACACGAAGGGTCAGAGCTCGACATC	3.84	3.26	3.44	0.595	2.4	2.92	0.541	1.91	0.624
CTCGAAAGGTCGTGCTCAGGTGGGTATACCAAAC	2.65	4.38	3.96	1.68	4.59	2.57	0.504	3.24	1.08
CAAACTAGGTCAAGGACAGTGAATCTCCGCACGC	3.29	3.69	4.39	1.7	2.79	3.27	2.33	1.56	0.901
CAAACTAGGTCAAGGTCAAAGTTGGTTTGTGCCA	5.15	6.1	6.67	3.1	6.01	4.39	3.85	5.16	4.14
TGTATGAGGTTATAAGATCAGGGAACGTTGCAAA	0.472	1.82	1.46	1.02	1.85	2.08	0.546	1.26	0.837
CCTAGCAGGACAATCTGGGTCACTCAAGGCTTGA	2.13	1.2	1.42	0.379	1.09	3.07	0.761	0.704	0.0931
CAAACTAGGTCACCGGAAGGTCAAGGTCCGCATG	5.77	8.53	7.66	2.03	6.64	4.3	3.53	5.58	3.16
GGAACGAGGGCAAAGTTGATAGCTTCTGTCGACG	1.06	1.82	1.32	2.55	1.72	1.13	-0.251	1.09	1.22
CCTCGGAGGACAACAGGAGGTCCGAGCTGCCAGA	0.279	0.372	0.854	-0.16	-0.455	0.4	-0.324	-0.665	-0.197
ACTTACGGGTCAACGAGGTTATGGCACGCGTATA	3.9	5.75	5.68	2.65	6.57	4.04	1.32	7.66	3.94
GGTACAGGGTCAGCTAGAGGCCAGAGTATGGAAA	3.27	6.72	4.84	1.01	4.27	3.07	0.717	3.29	1.14
TTACCCAGGTGAAAGGTCGTTGATGCACGCCTTG	2.56	3.48	1.53	0.677	4.51	3.2	1.26	3.08	1.66
ACTCGGAGTACAAAGGTCAGAGCTACGCCAGTGA	4.27	5.22	4.7	2.11	5.37	2.64	-0.258	3.59	1.63
ACTTCCGGGTCAACGAGGTTATAGCACGCGTATA	3.44	5.17	4.74	2.62	5.76	4.34	2.68	7.62	4.34
CCGACTGGGACAAGGTTACCATAACGCACAGCCA	0.97	0.731	0.756	-0.018	1.19	1.61	1.08	0.2	-0.0253
TTACCAAGGTGAGCTGATGTCGTTGATCCAACTC	0.273	0.225	0.147	-0.369	0.239	1.48	0.0669	-0.0183	-0.492
